This passage reports inhibition results from PubChem BioAssay AID2013 (Sanford-Burnham Center for Chemical Genomics, 2009).

As usually defined, the inhibition is the relative decrease from the control value, in per cent.

About 370 (0.13%) of roughly 290,000 compounds were called active. What follows is part of a selection rich in actives, with near analogues and random picks from the rest. Entries with a potency or affinity are not part of this list. A number with no mark means an inactive call.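 How the source made its calls: active means spots per cell inhibited over 60%, with over 100 cells counted and total cytoplasm intensity under 500,000; inconclusive means wells with under 100 cells, flagged as likely toxic; inactive means the rest.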

The target of this experiment is G-protein coupled receptor 55 (Homo sapiens) (UniProt Q9Y2T6). Kind of experiment: inhibition of LPI-stimulated GPR55 beta-arrestin translocation – imaging, U2OS, beta-arrestin-GFP, LPI agonist, primary screen (AID 2013).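 Further: U2OS cells stably carrying GPR55 and arrestin-GFP stimulated by 5 µM LPI near EC80; imaged beta-arrestin-GFP aggregate spots per cell after agonist stimulation; plate controls were LPI-stimulated DMSO wells for no effect and DMSO wells without LPI for full effect.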 Conditions: LPI antagonism, at 10 µM, stronger effect = higher value.
Sequence of G-protein coupled receptor 55 (Homo sapiens) (Q9Y2T6 whole entry, looked up): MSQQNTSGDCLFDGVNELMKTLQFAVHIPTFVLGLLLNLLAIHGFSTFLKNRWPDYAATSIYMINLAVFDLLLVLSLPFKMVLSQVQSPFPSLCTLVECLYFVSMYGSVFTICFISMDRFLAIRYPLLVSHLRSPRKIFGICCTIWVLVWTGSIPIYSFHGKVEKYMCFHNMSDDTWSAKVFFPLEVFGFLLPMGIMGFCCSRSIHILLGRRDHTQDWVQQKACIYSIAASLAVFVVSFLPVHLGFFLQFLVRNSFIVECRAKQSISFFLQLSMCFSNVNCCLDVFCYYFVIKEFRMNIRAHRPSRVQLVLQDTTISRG
`COc1ccc(C(=O)C2CCCN(Cc3cn(C)nc3-c3ccccc3)C2)cc1F` (stereo unspecified): the inhibition was 4.8%.
The value for `C/C(CC(=O)N1CCN(C=O)CC1)=N\NC(=O)c1cc2ccccc2cc1O` was 5.8%; that for `COc1cccc(N2CCN(c3ncnc4c3[nH]c3ccccc34)CC2C)c1` (stereo unspecified) was 33%.
The value for `Cc1cccc(C(=O)Oc2ccc(/C=N/NC(=O)c3ccc(O)cc3)cc2)c1` was 0.3%; that for `COc1ccc(NS(=O)(=O)c2ccc3nc(COc4ccc(C#N)cc4)[nH]c3c2)cc1` was 6%; that for `CSc1ncc(Cl)c(C(=O)Nc2ccc(S(=O)(=O)N3CCOCC3)cc2)n1` was 29.9%.
Under `CCCCC(C(=O)NC1CCCC1)N(C(=O)c1snc(C(N)=O)c1N)c1ccc(OCC)cc1` (stereo unspecified) stands 4.9%; under `CCOC(=O)Cc1c(Cl)c2ccccc2[nH]c1=O`, -1.4%; under `Cc1ccc(C(=O)NC2CCN(CC(=O)Nc3c(C)cc(C)cc3C)CC2)cc1`, 3.2%.
Regarding `O=C1/C(=C/c2cccnc2)SC(=S)N1C1CCS(=O)(=O)C1` (stereo unspecified), the inhibition was 3.6%.
In the case of `CCOC(=O)/C(=C\c1ccccc1)C(=O)c1cc(C(C)=O)c(Nc2ccccc2)s1`, the inhibition was -0.8%.
Under `O=C(CC12CC3CC(CC(C3)C1)C2)NCc1ccco1` stands 11.3%; under `COc1ccc(CCNC2=NCC(C)S2)cc1` (stereo unspecified), 6.5%.
Under `COc1ccc(-c2csc(N(CC3CCCO3)C(=O)c3ccccc3)n2)cc1` (stereo unspecified) stands 0.7%; under `CCCN1C(=O)/C(=C/c2c(N3CCNC(=O)C3CC(=O)OCC)nc3c(C)cccn3c2=O)SC1=S` (stereo unspecified), 88.9% (active); under `COc1ccc(N(CC(=O)Nc2cc(C)ccc2C)S(=O)(=O)c2c(C)nn(C)c2C)cc1`, 10%.
Under `COc1ccc(NC(=O)Cc2c(Cl)cccc2Cl)cn1` stands 9%; under `Cc1cc(C2(c3ccc(O)c(C)c3)OC(=O)c3ccccc32)ccc1O`, 83.2% (active); under `Cc1ccc(C)c(NC(=S)N2CCC(NC(=O)c3ccccc3)CC2)c1`, 2.1%.
In the case of `O=C(O)Cc1cc(I)c(Oc2ccc(O)c(I)c2)c(I)c1`, the inhibition is 6.9%.
Under `O=C1/C(=C/c2ccccc2)SC(=S)N1C1CCS(=O)(=O)C1` (stereo unspecified) stands 9.4%; under `COc1ccc[nH]c1=O`, 0.4%.
Under `COc1ccc([N+](=O)[O-])cc1N(CC(=O)NCCC1=CCCCC1)S(C)(=O)=O` stands 0.4%.
Take `NC(=O)CSc1n[nH]c(-c2ccco2)n1`: the inhibition is 8.2%.
Under `Cc1cccc(OCC(=O)N2CCOCC2)c1` stands 15.3%.
Under `CC(C)(C)c1ccc(CN2C(=O)CSC2=O)cc1` stands -2.7%; under `O=C(NC(=S)NCCC1=CCCCC1)c1ccccc1Br`, 74.9% (active).
Turning to `O=C(NC1CCCCC1)C(c1ccco1)N(C(=O)C(F)(F)F)C1CC1` (stereo unspecified), the inhibition was -2.5%.
The value for `Cc1cccn2c(=O)c3cc(C(=O)NCc4ccco4)c(=N)n(C(C)C)c3nc12` was 45.5%; that for `CC(C)c1nnc(NC(=O)CCC(=O)NCc2ccccc2Cl)s1` was 13%; that for `O=C(CCc1ccccc1Cl)NC1CCCN(c2ccc(C(F)(F)F)cn2)C1` (stereo unspecified) was 5%.
Under `N#Cc1ccccc1NC(=O)CN1CCOCC1` stands 9.8%; under `N#Cc1c(/N=C/c2ccccc2)oc(-c2ccccc2)c1-c1ccccc1`, -11.7%; under `COc1ccc2[nH]c(=O)c(COC(=O)c3ccco3)cc2c1`, -0.6%.
With `Cc1cccc(N(CC(=O)N2CCN(C)CC2)S(=O)(=O)c2ccccc2)c1`, the inhibition was 9.1%.
The value for `COc1c(F)c(F)c(C(=O)Nc2ccc(NC(=O)c3ccco3)cc2)c(F)c1F` was 9.4%; that for `CCOC(=O)c1c(NC(=O)C2=C(C)NC(=S)NC2c2ccc(F)cc2)sc(C)c1C` (stereo unspecified) was 64.1% (active); that for `O=C(Nc1ccccc1Cl)c1ccccc1` was 3.2%.
The value for `O=C(NCc1ccco1)C1(c2ccc(Br)cc2)CCCC1` was 1.4%; that for `O=C(O)CNS(=O)(=O)c1ccc2c(c1)C(=O)c1cc(S(=O)(=O)NCC(=O)O)ccc1-2` was -7.8%; that for `CCCCCCOC(=O)c1ccc(NC(=O)c2cc(OC)c(OC)c(OC)c2Br)cc1` was -0.3%.
The value for `Cc1ccc(NS(=O)(=O)c2cc(C(=O)O)ccc2Cl)cc1` was 5.6%; that for `COc1ccc(CS(=O)(=O)/C(Cl)=C(/Cl)C(=O)Nc2ccc(OC)nc2)cc1` was 2%; that for `Cc1cccc(C)c1NC(=O)Cn1c(=O)c2cccn2c2ccccc21` was 3.5%.
Consider `Cc1ccc(S(=O)(=O)N(C)c2ccc(C(=O)NCc3cccnc3)cc2)cc1`, for which the inhibition was 11.2%.
Under `Cc1csc(NC(=O)c2cccc(S(=O)(=O)N3CCN(C)CC3)c2)n1` stands 5%; under `Cc1nc(N2CCN(C(=O)c3cccs3)CC2)c2c3c(sc2n1)CCCC3`, 36.3%.
The value for `COc1ccc(OC)c(-c2csc(N(CC3CCCO3)C(=O)Cc3ccccc3)n2)c1` (stereo unspecified) was 17.6%; that for `CS(=O)(=O)CCC(C(=O)OCC(=O)c1ccc(Cl)cc1)N1C(=O)c2ccccc2C1=O` (stereo unspecified) was -0.1%; that for `Cc1cc(C)c(NC(=O)c2ccccc2C(=O)c2ccccc2)c(C)c1` was 10.3%.
The value for `O=C(O)c1cccc(Nc2cc(Cl)c3nonc3c2[N+](=O)[O-])c1` was -6.5%; that for `COC(CNC(=O)c1coc2nc3ccccc3nc12)OC` was -2.8%.
On to `O=C(NC1CCCC1)C(c1cccnc1)N(C(=O)c1ccco1)c1cccc(F)c1` (stereo unspecified), for which the inhibition is -23.3%.
The value for `O=S(=O)(c1ccc(Br)cc1)c1nc(-c2ccco2)oc1NCC1CCCO1` (stereo unspecified) was -16.8%; that for `Cc1cccc(C)c1NS(=O)(=O)c1cc2c3c(c1)CC(=O)N3CCC2` was 6.8%; that for `CC(=O)NS(=O)(=O)c1ccc(NC(=O)C(Sc2ccccc2)c2ccccc2)cc1` (stereo unspecified) was 8%.
Under `Cc1cc(Nc2ccc(Cl)cc2)nc(NCc2ccccc2)n1` stands 13.1%; under `Cc1ccc(C(=O)NC(=S)Nc2ccccc2N2CCOCC2)cc1C`, 0.3%; under `Cc1ccccc1NC(=O)CSC(N)=O`, 1.9%.
The value for `CC(=O)/C(=C\N(C)C)Sc1ccc(Cl)cc1` was 0.6%; that for `COc1ccc(C(=O)NCC(=O)N2CCC3(CC2)NCCc2[nH]cnc23)cc1` was -11.2%.
Regarding `CCCCCCCCOC(=O)CCc1c(C)[nH]c(=S)[nH]c1=O`, the inhibition was -16.9%.
Turning to `Cn1c(CSCc2ccccc2Cl)n[nH]c1=S`, the inhibition was -17.8%.
For the compound `CC1CN(C(=O)COC(=O)c2ccc(O)cc2)CC(C)O1` (stereo unspecified), the inhibition is 6.6%.
The value for `NC(=O)C1CCN(C(=O)C2CC(=O)N(c3ccc(F)cc3)C2)CC1` (stereo unspecified) was -0.2%; that for `CNC(=S)N(CCc1c(C)[nH]c2ccc(Cl)cc12)Cc1cccs1` was 79.7% (active).
Under `Cc1ccc(CNC(=O)c2ccc(CS(=O)(=O)c3ccccc3C)o2)cc1` stands 7.3%; under `Cc1ccc2nc3nc(NCC4CCCO4)c(C(=O)NC4CCCC4)cc3c(=O)n2c1` (stereo unspecified), 0.8%.
For `COc1ccc(Cc2nnc(-c3ccccc3)o2)cc1`, the inhibition is -5.3%.
The value for `Cc1ccc(S(=O)(=O)N(CCCO)CC(O)CON=C2c3ccccc3-c3ccccc32)cc1` (stereo unspecified) was 4%.
The value for `COc1ccc(Cn2ccnc2SCC(=O)Nc2nnc(C)s2)cc1` was -0.9%; that for `CN(c1ccccc1)S(=O)(=O)c1ccc(NC(=O)C2CCCCC2C(=O)O)cc1` (stereo unspecified) was 45.5%; that for `Cc1cccc(N(CC(O)CON=C2c3ccccc3-c3ccccc32)S(C)(=O)=O)c1` (stereo unspecified) was 30.8%.
The value for `CNC(=S)N(CCc1c(C)[nH]c2ccc(C)cc12)Cc1cccs1` was -0.9%; that for `c1ccc(CN2CCC(Nc3nc(-c4ccccc4)nc4ccccc34)CC2)cc1` was 31%.
`O=C(CC(=O)NCc1ccc(Cl)cc1)NCc1ccc(Cl)cc1`: the inhibition is 1.9%.
The value for `O=C(O)c1ccccc1NCc1ccsc1` was -6.3%; that for `Cc1cccc2c1c(N=NC(N)=S)c(O)n2C1OC(CO)C(O)C(O)C1O` (stereo unspecified) was -13.4%; that for `CCOCCOC(=O)C1=C(C)NC(=O)NC1c1cc2c(cc1Br)OCO2` (stereo unspecified) was 5.8%.
On to `COc1ccc(C(=O)NC(Oc2ccccc2)C(Cl)(Cl)Cl)cc1` (stereo unspecified), for which the inhibition was -6.6%.
With `COC(=O)C1=C(C)N(CC2CC2)C(=NCc2cc(OC)c(OC)c(OC)c2)N[C@H]1c1ccccc1`, the inhibition was -3%.
The value for `COc1ccccc1OCC(=O)NCc1nc(-c2ccccc2)no1` was 4.4%.
Under `O=C(COc1cccc2cccnc12)N/N=C1\SCC(=O)N1CCc1ccccc1` stands 14.1%.
Regarding `COC(=O)c1cc(NC(=O)Cc2ccc(OC)c(OC)c2)cc(C(=O)OC)c1`, the inhibition was 11%.
For the compound `O=C(Nc1nc(-c2ccc(F)c(F)c2)cs1)c1ccc(OCC2CCCO2)cc1` (stereo unspecified), the inhibition was -5.3%.
The value for `CC(=O)N1CCN(S(=O)(=O)c2ccc(C)cc2)C1c1ccc(N(C)C)cc1` (stereo unspecified) was 3.3%.
In the case of `Cc1ccc(-c2nn(-c3ccccc3)c3[nH]c(=O)c(CNCc4ccccc4)cc23)cc1`, the inhibition was 11.1%.
Under `CNC(=O)c1ncoc1-c1ccc(Cl)cc1` stands 12.3%.
Under `N=c1c2c(-c3ccccc3)c(-c3ccccc3)n(Cc3ccco3)c2ncn1Cc1ccco1` stands 29.6%; under `CCN1CC2=C(OC(N)=C(C#N)C2c2cccs2)/C(=C\c2cccs2)C1` (stereo unspecified), 13.2%; under `C=CC(=O)NCCCc1cc(C(C)(C)C)c(O)c(C(C)(C)C)c1`, 8.3%.
Under `N=c1c2c(ncn1CCN1CCOCC1)Oc1cc(O)ccc1C2c1ccccc1` (stereo unspecified) stands 16.4%.
Consider `O=C(CN(c1ccc(Cl)cc1)S(=O)(=O)c1ccc(Cl)c([N+](=O)[O-])c1)NCCc1ccc(F)cc1`, for which the inhibition is 7.2%.
Under `COc1cc(CNCCO)cc(Cl)c1OCc1ccccc1Cl` stands 14.7%; under `COc1cccc(N(C(=O)c2cccs2)c2nc3ccccc3s2)c1`, 0.2%.
Under `CC(C)N(C=O)C1(C(=O)NC2CCCCC2)CCCCC1` stands 5.3%.
